The text below walks through data of PubChem BioAssay.

The nature of the assay: small-molecule microarray binders of probe aWnt5a, primary screen, biochemical, biotinylated probe, 635/667 nm fluorescence (AID 1113).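 Further: score merges 667 nm fluorescence intensity with signal-to-noise per printed feature.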 As to conditions: higher = more signal.
`CS(=O)(=O)CCOC(=O)C1=CC(CCCO)=CC(c2ccc(CN3CCCC3)cc2)N(Cc2sc3ccccc3c2Cl)C=C1C(=O)OCCS(C)(=O)=O` (stereo not given) gave a composite z-score of -0.0297. Next, `CCOc1cc(C(O)C2C=CC3C(=O)NC(=O)C3N2Nc2ccc(Cl)cc2Cl)ccc1O` (stereo not given): -0.154; `Cc1cc(C)c(C(O)C2C=CC3C(=O)N(c4ccccc4)C(=O)C3N2Nc2ccccc2F)c(C)c1` (stereo not given): 0.184. To `CCOC(=O)C[C@H]1[C@H](OC(=O)Cc2ccc3c(c2)OCO3)[C@@H](NC(=O)c2ccc3ccccc3n2)c2cc(OCCCO)ccc2N1C(=O)c1ccccc1` belongs -0.0269; to `NCCCCCNC(=O)[C@@H]1C[C@@H]2C(=O)N[C@@H](CCCCN)C(=O)N2[C@@H]1c1ccc(O)cc1`, -0.0286. To `O=C(C1N=C(c2ccc(OCCCO)cc2)N(c2ccccc2)O1)N1CCCCC1` (stereo not given) belongs 0.0454. As to `C=CCC(OC(C)=O)[C@@H]1[C@@H](N(Cc2ccc(-c3ccccc3)cc2)C(=O)c2ccc(-c3ccccc3)cc2)c2cc(OCCCO)ccc2N1C(=O)c1ccc2ccccc2c1` (stereo not given in full), the composite z-score was -0.11. Next, `CCCC[C@@H](O)C1=C(COC)C[C@H]2C(=O)N(Cc3ccccc3)C(=O)[C@H]2[C@H]1CO`: 0.0102; `COc1ccc(CCNC(=O)[C@@]2(Sc3ccc(C)cc3)CC(=O)N(Cc3ccccc3C(F)(F)F)[C@@H]2c2ccc(CO)cc2I)cc1`: -0.0792; `CCC#CCN(Cc1ccccc1Br)[C@H](/C=C/C1CC1)[C@@H](O)Cc1ccccc1`: -0.197. Next, `NCCCCCNC(=O)[C@H]1C[C@H]2C(=O)N3CCC[C@H]3C(=O)N2[C@H]1c1cccc(OCCO)c1`: 0.0375; `CC(C)[Si](C#CCCCC#N)(O[C@H](c1ccccc1)c1cn(Cc2ccccc2)nn1)C(C)C`: -0.252; `CC(C)N1CC=CC23O[C@@H]4C=CCCOC(=O)C4[C@H]2C(=O)N(CCCO)[C@@H]3C1=O` (stereo not given in full): -0.145.

`[N-]=[N+]=Nc1ccccc1C[C@]1(C(=O)NCC(O)CO)COC(c2ccc(OCCCO)cc2)=N1` (stereo not given in full): the composite z-score is -0.132. On to `COCC(=C=CC[C@H](O)c1ccc(CO)o1)CCO`, for which the composite z-score came to 0.0108. Next, `CC(C)C(CO)N1C(=O)[C@@H]2[C@H]3C(=O)OCC=C[C@H]3OC23C=CCN(c2ccc(Cl)cc2)C(=O)[C@@H]13` (stereo not given in full): -0.1; `COc1ccc([Si](C)(C)[C@H]2[C@H](CC(=O)N3Cc4ccccc4C[C@H]3CO)O[C@@]3(C(=O)N(Cc4ccc(N5CCOC5=O)cc4)c4ccccc43)[C@@H]2C)cc1`: -0.0944; `CCCC[C@@H](O)C1=C(COc2ccccc2)C[C@H]2C(=O)N(Cc3ccccc3)C(=O)[C@H]2[C@H]1CO`: -0.161. Next, `C[C@@H]1NC(=O)[C@@H](Cc2ccccc2)NC(=O)[C@@]23C(=O)N[C@@H](Cc4ccccc4)C2[C@H](C)[C@@]2(C)O[C@H]2C3/C=C/C/C=C\CNC1=O` (stereo not given in full): -0.222. To `[N-]=[N+]=Nc1ccccc1C[C@]1(C(=O)NCCN2CCOCC2)COC(c2ccc(OCCCO)cc2)=N1` belongs -0.349; to `CC(C)C(CO)N1C(=O)[C@@H]2C3C(=O)OCCC/C=C\[C@H]3OC23C=CCN(c2ccc4ccccc4c2)C(=O)[C@@H]13` (stereo not given in full), -0.0405.

Consider `C=C(/C(=C/C[C@H](OC(=O)c1ccncc1)c1ccc(CO)o1)c1cnc2ccccc2c1)C(C)C`, for which the composite z-score amounted to 0.0474. To `C=CCOC(=O)[C@@H]1[C@H]2C(=O)O[C@H](c3ccccc3)[C@H](c3ccccc3)N2[C@H](c2ccc(OCCOC(=O)[C@@H]3C[C@@H]4C(=O)N[C@@H](CCCC[N+](C)(C)C)C(=O)N4[C@@H]3c3ccc(O)cc3)cc2)[C@@]12C(=O)Nc1ccc(I)cc12` belongs -0.112; to `CCCCC(O)C1C=CC2C(=O)N(C)C(=O)C2N1N(c1ccccc1)c1ccccc1` (stereo not given), -0.0161; to `CCCC=C(CCC)[C@@H](NC(=O)c1cccs1)c1ccc(C(=O)OC)cc1`, 1.34. Compound `Cc1ccccc1C(O)C1C=CC2C(=O)NC(=O)C2N1Nc1ccccn1` (stereo not given) returned a composite z-score of -0.221. `C=CCNC(=O)[C@@H]1[C@H]2C(=O)O[C@H](c3ccccc3)[C@H](c3ccccc3)N2[C@H](c2ccccc2OCCO)[C@@]12C(=O)N(C(=O)OCCOC)c1ccc(C#CC3(O)CCCCCC3)cc12` had a composite z-score of -0.0566. Next, `CCCNC(=O)[C@@H]1c2ccccc2C(=O)N(Cc2ccc(OC(F)(F)F)cc2)[C@H]1c1ccc(CO)cc1`: 0.0077. Turning to `CCCNC(=O)[C@@]1(C)c2ccccc2C(=O)N(c2ccc(C)cn2)[C@H]1c1ccc(CO)cc1`, the composite z-score was -0.124. Next, `COc1cc2c(cc1O)C(c1ccc(CN3CCCC3)cc1)N(Cc1cc3c(cc1Br)OCO3)CC2` (stereo not given): -0.109; `CCOC(=O)C[C@H]1[C@H](OC(=O)Cc2ccc3c(c2)OCO3)[C@@H](NC(=O)C2CCCCC2)c2cc(OCCCO)ccc2N1C(=O)c1ccccc1`: -0.1. Compound `O=C(NCc1ccc(F)cc1)[C@H]1C[C@H]2C(=O)NCC(=O)N2[C@H]1c1ccc(O)cc1` came in with a composite z-score of -0.0684.

As for `CN(C)c1ccc(C(O)C2C=CC3C(=O)NC(=O)C3N2Nc2ccccn2)cc1` (stereo not given), the composite z-score was -0.13. To `COc1ccc([Si](C)(C)[C@@H]2[C@@H](CC(=O)N(CCO)Cc3ccccc3)O[C@]3(C(=O)N(Cc4cccc(N5CCCCC5=O)c4)c4ccccc43)[C@H]2C)cc1` belongs 0.0825; to `CCOC(=O)C[C@H]1[C@H](OC(=O)c2ccc(C(=O)c3ccccc3)cc2)[C@@H](NC(=O)C2CCCCC2)c2cc(OCCCO)ccc2N1C(=O)c1ccc2ccccc2n1`, 0.0552.
